According to PubChem BioAssay (Tox21):
Several values for one entry are separate records, joined by “and”; a condition that tells them apart may be missing. Identical values can stand only once. Inconclusive results are not listed. Activity calls are given as the source filed them. Unless noted, calls come from the whole dose curve; as a rule, active = well fitted curve in the direction sought with a large enough effect in the repeat runs; inconclusive = weak or mixed curves; inactive = no such curve, though single readings can be large; an effect the other way counts as inactive or inconclusive.

Columns and labels:
[1] = qHTS assay to identify small molecule agonists of the hypoxia (HIF-1) signaling pathway - cell viability counter screen (AID 1224844; calls by dose curve; note: nearly all actives have a fitted effect of over 50% in size; note: potency is the fitted concentration of half-maximal effect)
Outline: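 In this counter screen, HRE-bla ME-180 cell viability after 17 hrs of compound exposure at 37C was read by CellTiter-Glo luminescence, multiplexed with the beta-lactamase reporter measurement.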

[2] = qHTS assay to identify small molecule agonists of H2AX - cell viability counter screen (AID 1224847; calls by dose curve; note: nearly all actives have a fitted effect of over 30% in size; note: potency is the fitted concentration of half-maximal effect; for activity change, negative = cytotoxicity: top concentration of the series differs between compounds)
Outline: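 Read-out: CellTiter-Glo luminescence, 30 min RT. Cells: wild-type CHO-K1, 1000/well, 10% FBS, plated overnight at 37C. Treatment: 15 concentrations, 3 hr, 37C, 0.76% DMSO.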

[3] = qHTS assay to identify small molecule agonists of the estrogen related receptor (ERR) signaling pathway from Tox21 library (AID 1224849; calls by dose curve; note: nearly all actives have a fitted effect of over 15% in size); conditions: ERR reporter cell line, ONE-Glo luciferase, 18 h; at 92.4 µM (top of the series) unless noted
Outline: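 Luciferase activity in ERR pathway reporter cells served as the agonist readout; exposure lasted 18 h at 37 C, with ONE-Glo detection after 30 min at room temperature.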

[4] = qHTS RealTime-Glo MT Cell Viability Assay in HEK293 cells - 32 hour (AID 1224868); note: nearly all actives have a fitted effect of over 50% in size; note: potency is the fitted concentration of half-maximal effect; for activity change, negative = cytotoxic: top concentration of the series differs between compounds
Outline: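 Viability tracked continuously by luminescence as live cells reduce a prosubstrate for NanoLuc; HEK293 cells preincubated 5 h, compound-treated at 37 C, and read at 0, 8, 16, 24, 32 and 40 h.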

[5] = A CellTox Green Cytotoxicity Assay to monitor cytotoxicity in HEK293 cells - 0 hour (AID 1224869); note: nearly all actives have a fitted effect of over 50% in size
Outline: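 Real-time, in one plate: 600 HEK293 cells/well with dead-cell DNA dye, pinned compound after 5 h, 37 C incubation over 40 h; viable cells give no appreciable fluorescence.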

[6] = qHTS RealTime-Glo MT Cell Viability Assay in HepG2 cells - 40 hour (AID 1224870); note: nearly all actives have a fitted effect of over 50% in size; note: potency is the fitted concentration of half-maximal effect
Outline: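 Real-time viability: cells seeded at 600 per well together with NanoLuc and cell-permeant prosubstrate, compounds added after 5 h incubation. Luminescence tracked at 0, 8, 16, 24, 32 and 40 h of exposure.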

[7] = qHTS RealTime-Glo MT Cell Viability Assay in HepG2 cells - 24 hour (AID 1224867); note: nearly all actives have a fitted effect of over 50% in size; note: potency is the fitted concentration of half-maximal effect
Outline: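 Viability was tracked continuously by NanoLuc luminescence from prosubstrate reduced by living HepG2 cells, at successive time points over 40 h of compound exposure. Cells with reagent were preincubated 5 h at 37 °C before compound addition.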

[8] = qHTS assay to identify small molecule agonists of the hypoxia (HIF-1) signaling pathway (AID 1224846; active = well fitted activation curve with a large enough effect in the signal ratio in the repeat runs, not every such curve was filed as active; the % refers to the signal ratio; note: potency is the fitted concentration of half-maximal effect)
Outline: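 ME-180 HRE-bla reporter cells; compounds in DMSO, 17 h at 37C; read-out beta-lactamase via CCF4-AM FRET.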

[9] = qHTS assay to identify small molecule antagonists of the estrogen related receptor (ERR) signaling pathway from Tox21 library (AID 1224848); note: nearly all actives have a fitted effect of over 50% in size; note: potency is the fitted concentration of half-maximal effect
Outline: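 ERR cell line, 2,000 cells/well. 6 h settle, then compound (DMSO) added; 18 h at 37 C; ONE-Glo luminescence after 30 min RT.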

[10] = qHTS assay to identify small molecule agonists of H2AX (AID 1224845; active = well fitted activation curve with a large enough effect in the signal ratio in the repeat runs, not every such curve was filed as active; the % refers to the signal ratio; note: potency is the fitted concentration of half-maximal effect)
Outline: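 Phospho-H2AX Ser139 measured by HTRF (ex 320 nm; em 665 and 620 nm) after 24 hr antibody incubation. Compounds, 15 concentrations, 0.76% DMSO, were applied to CHO-K1 cells for 3hr at 37C before lysis.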
% is set by controls: 0 for no effect and ±100 for the full control effect.

O=C(OC[C@H]1O[C@@H](OC(=O)c2cc(O)c(O)c(OC(=O)c3cc(O)c(O)c(O)c3)c2)[C@H](OC(=O)c2cc(O)c(O)c(OC(=O)c3cc(O)c(O)c(O)c3)c2)[C@@H](OC(=O)c2cc(O)c(O)c(OC(=O)c3cc(O)c(O)c(O)c3)c2)[C@@H]1OC(=O)c1cc(O)c(O)c(OC(=O)c2cc(O)c(O)c(O)c2)c1)c1cc(O)c(O)c(OC(=O)c2cc(O)c(O)c(O)c2)c1
inactive: activity change, negative = cytotoxicity [1] -0.825% [at 15.8 µM] | Potency [2] | activity change, positive = activation [3] -16% [at 19 µM] | activity change, negative = cytotoxic [4] -17.3% [at 15.8 µM] | cytotoxicity [5] -16.9% [at 15.8 µM]

O=C(Nc1cccc(C(F)(F)F)c1)c1cc(Br)cc(Br)c1O
inactive: Potency [5]
active: Potency [1] 19.5 µM | Potency [2] 16 µM | Potency [4] 4.36 µM | Potency [6] 21.9 µM

N=C1N=C(N)c2cc3ccccc3cc21
inactive: Potency [5]
active: Potency [1] 15.5 µM | Potency [2] 127 µM | activity change, positive = activation [3] 2.31% | Potency [7] 47.6 µM [cytotoxic] | Potency [4] 19.5 µM | Potency [6] 24.5 µM [cytotoxic]

CC(C)n1nc(-c2cc3cc(O)ccc3[nH]2)c2c(N)ncnc21
active: Potency [1] 1.9 µM | Potency [9] 1.06 µM | Potency [4] 0.239 µM
inactive: Potency [8] | Potency [2] | activity change, positive = activation [3] -55.4% [at 42.5 µM] | Potency [5]

CN(C)c1ccc(C2(c3ccc(N(C)C)cc3)OC(=O)c3cc(N(C)C)ccc32)cc1
inactive: Potency [1] | Potency [2] | Potency [9] | activity change, positive = activation [3] -13.6% | Potency [4] | Potency [5]

CC(C)CCCCCCCCCCCCCCC(=O)O
inactive: activity change, positive = activation [3] -17% | Potency [7] | Potency [5] | Potency [6]
active: Potency [1] 17.4 µM | Potency [2] 1.6 µM

O=C1CCCc2c1cc1ccc3cccc4ccc2c1c34
active: Potency [1] 44.2 µM | Potency [8] 49.6 µM | Potency [4] 11.1 µM
inactive: Potency [7] | Potency [5] | Potency [6]

OC1(c2ccc(Cl)c(C(F)(F)F)c2)CCN(CCCC(c2ccc(F)cc2)c2ccc(F)cc2)CC1
inactive: activity change, positive = activation [3] -71.9% [at 42.5 µM] | Potency [5]
active: Potency [1] 6.74 µM | Potency [9] 8.41 µM | Potency [7] 9.52 µM

[Cl][Bi]([Cl])([c]1ccccc1)([c]1ccccc1)[c]1ccccc1
inactive: Potency [5]
active: Potency [1] 19.4 µM | Potency [2] 35.5 µM | Potency [7] 6.88 µM | Potency [4] 2.44 µM

CCCCCCCCCOC(=O)c1ccc(O)cc1
inactive: activity change, positive = activation [3] -33.4% | Potency [5]
active: Potency [1] 54.2 µM | Potency [2] 99.3 µM

CC1(C)CCC(C)(C)c2cc(C(=O)Nc3ccc(C(=O)O)cc3)ccc21
inactive: Potency [1] | Potency [8] | activity change, positive = activation [3] -24.2% | Potency [7] | Potency [4] | Potency [5] | Potency [6]

CCCCCCCCCCCC(=O)NCCCN(C)C
active: Potency [1] 49 µM | Potency [2] 101 µM | Potency [7] 43.6 µM | Potency [6] 38.9 µM
inactive: Potency [5]

CCN(CC)CCNC(=O)c1c(C)[nH]c(/C=C2\C(=O)Nc3ccc(F)cc32)c1C
inactive: Potency [8]
active: Potency [1] 9.52 µM | Potency [7] 21.3 µM | Potency [4] 10.7 µM | Potency [6] 15.1 µM

N=C1C=CC(=C(c2ccc(N)cc2)c2ccc(N)cc2)C=C1
active: Potency [2] 28.4 µM | Potency [9] 2.17 µM | Potency [7] 24.5 µM | Potency [4] 2.19 µM | Potency [6] 38.9 µM
inactive: Potency [1] | Potency [5]

O=[N+]([O-])c1cc([N+](=O)[O-])c2ccc(S(=O)(=O)O)cc2c1O
inactive: Potency [1] | Potency [2] | Potency [7] | Potency [5] | Potency [6]

CC/C(=C(\c1ccc(O)cc1)c1ccc(OCCN(C)C)cc1)c1ccccc1
active: Potency [1] 55.1 µM | Potency [2] 90 µM | Potency [7] 61.8 µM | Potency [4] 19.5 µM
inactive: activity change, positive = activation [3] -78.4% | Potency [5]

OCc1c[nH]c2ccccc12
inactive: Potency [1] | activity change, positive = activation [3] -39.5% | Potency [7] | Potency [5] | Potency [6]
active: Potency [9] 13.7 µM

Oc1ccc2cc(SSc3ccc4cc(O)ccc4c3)ccc2c1
active: Potency [9] 61.2 µM and 54.5 µM
inactive: Potency [1] | Potency [8] | activity change, positive = activation [3] -64.5% and -58.9% | Potency [7] | Potency [5] | Potency [6]

CCCCCCCC[P+](CCCCCCCC)(CCCCCCCC)CCCCCCCC
active: Potency [1] 3.45 µM | Potency [2] 7.95 µM | Potency [7] 13.7 µM | Potency [4] 0.434 µM | Potency [6] 10.9 µM
inactive: activity change, positive = activation [3] -78.2% | Potency [5]

O=[N+]([O-])c1cc(Cl)c(Cl)c(Cl)c1Cl
inactive: Potency [1] | Potency [8] | Potency [2] | activity change, positive = activation [3] -25.7% | Potency [7] | Potency [5] | Potency [6]

CCN(CC)CCCC(C)Nc1c2ccc(Cl)cc2nc2ccc(OC)cc12 (stereo unspecified)
inactive: Potency [2] | Potency [5]
active: Potency [1] 16.9 µM | Potency [7] 6.74 µM | Potency [4] 2.68 µM | Potency [6] 5.35 µM

CCN1/C(=C/C=C/c2sc3ccccc3[n+]2CC)Sc2ccccc21
active: Potency [2] 7.6 µM | Potency [9] 0.231 µM | Potency [4] 1.04 µM
inactive: activity change, negative = cytotoxicity [1] 19.1% [at 15.8 µM] | activation [8] 0.484% [at 15.8 µM] | activity change, positive = activation [3] -58.8% [at 19 µM] | cytotoxicity [5] -12.5% [at 15.8 µM]

CN(C/C=C/C#CC(C)(C)C)Cc1cccc2ccccc12
inactive: Potency [1] | Potency [8] | Potency [7] | Potency [5] | Potency [6]

Nc1ccc2cc(S(=O)(=O)O)cc(O)c2c1N=Nc1ccccc1C(F)(F)F
inactive: Potency [1] | Potency [8] | activity change, positive = activation [3] 0.11% | Potency [7] | Potency [4] | Potency [5]

ON=C1CCCC1
inactive: Potency [8] | Potency [7] | Potency [5] | Potency [6]
active: Potency [10] 104 µM | Potency [9] 39.9 µM | Potency [4] 25.4 µM

CCCCCCCC/C=C\CCCCCCCCOCCO
active: Potency [1] 28.4 µM | Potency [4] 3.19 µM
inactive: Potency [5] | Potency [6]

CCCCC(CC)COC(=O)c1ccccc1C(=O)O (stereo unspecified)
inactive: Potency [10] | Potency [8] | Potency [2] | activity change, positive = activation [3] -12.5% | Potency [7] | Potency [5] | Potency [6]

COCCCC/C(=N\OCCN)c1ccc(C(F)(F)F)cc1
inactive: Potency [10] | Potency [8] | Potency [2] | Potency [9] | activity change, positive = activation [3] -2.43% [at 42.5 µM] | Potency [7] | Potency [5] | Potency [6]

CNCc1cc(F)ccc1Oc1ccc(Cl)c(Cl)c1
active: Potency [2] 45 µM | Potency [9] 48.6 µM | Potency [7] 49 µM | Potency [4] 43.6 µM
inactive: Potency [10] | activity change, positive = activation [3] -40.3% | Potency [5]

CC(C)C(C)(C)C(C)(C)C(C)(C)S
inactive: Potency [10] | Potency [8] | Potency [2] | Potency [7]

On1ccccc1=S
active: Potency [1] 0.432 µM | Potency [7] 0.544 µM | Potency [4] 4.32 µM | Potency [6] 0.485 µM
inactive: activity change, positive = activation [3] -71.1% | Potency [5]

O=CC=C(c1ccccc1)c1ccccc1
inactive: Potency [1] | Potency [7] | Potency [5] | Potency [6]

CCC1=C[C@@H]2CN(C1)Cc1c([nH]c3ccccc13)[C@@](C(=O)OC)(c1cc3c(cc1OC)N(C)[C@H]1[C@@](O)(C(=O)OC)[C@H](OC(C)=O)[C@]4(CC)C=CCN5CC[C@]31[C@@H]54)C2
active: Potency [9] 18.8 µM | Potency [4] 0.0151 µM
inactive: Potency [10] | Potency [8] | Potency [2] | Potency [5]

NC(=O)CC[C@@H]1NC(=O)[C@H](Cc2ccccc2)NC(=O)[C@H](Cc2ccc(O)cc2)NC(=O)CCSSC[C@@H](C(=O)N2CCC[C@H]2C(=O)N[C@@H](CCCN=C(N)N)C(=O)NCC(N)=O)NC(=O)[C@H](CC(N)=O)NC1=O
inactive: Potency [10] | Potency [8] | Potency [7] | Potency [4] | Potency [5] | Potency [6]
